Source: PubChem BioAssay (several laboratories)
GC-B act = human GC-B receptor activators, primary screen, HEK293 GC-B cells, cGMP TR-FRET, EC30 CNP; 0% at EC30 CNP, 100% saturating CNP; activation, % at 10 µM; 0.11% of 370,000 active;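 active = activation at 10 µM reaching about 35% in either raw or pattern-adjusted values, limit read from the data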
Rev-erbA mod = modulators of Rev-erb alpha DNA binding, primary screen, biochemical, FITC-DNA, fluorescence polarization, uHTS; Rev-erbα–FITC-DNA binding, 90 min; activity, % at 10 µM; 0.79% of 370,000 active;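 active = activity above about 14%, limit read from the data; passing the limit was not always enough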
GC-A act = GC-A stimulated cGMP production enhancers – HEK293 GC-A cells, cGMP TR-FRET, EC30 ANP, primary screen; activation, % at 10 µM; AID 1671463, 2021; 0.14% of 370,000 active; 0% at EC30 ANP, 100% saturating ANP; in the data active = activation above about 40%
Target sequence (P16066 whole entry, looked up): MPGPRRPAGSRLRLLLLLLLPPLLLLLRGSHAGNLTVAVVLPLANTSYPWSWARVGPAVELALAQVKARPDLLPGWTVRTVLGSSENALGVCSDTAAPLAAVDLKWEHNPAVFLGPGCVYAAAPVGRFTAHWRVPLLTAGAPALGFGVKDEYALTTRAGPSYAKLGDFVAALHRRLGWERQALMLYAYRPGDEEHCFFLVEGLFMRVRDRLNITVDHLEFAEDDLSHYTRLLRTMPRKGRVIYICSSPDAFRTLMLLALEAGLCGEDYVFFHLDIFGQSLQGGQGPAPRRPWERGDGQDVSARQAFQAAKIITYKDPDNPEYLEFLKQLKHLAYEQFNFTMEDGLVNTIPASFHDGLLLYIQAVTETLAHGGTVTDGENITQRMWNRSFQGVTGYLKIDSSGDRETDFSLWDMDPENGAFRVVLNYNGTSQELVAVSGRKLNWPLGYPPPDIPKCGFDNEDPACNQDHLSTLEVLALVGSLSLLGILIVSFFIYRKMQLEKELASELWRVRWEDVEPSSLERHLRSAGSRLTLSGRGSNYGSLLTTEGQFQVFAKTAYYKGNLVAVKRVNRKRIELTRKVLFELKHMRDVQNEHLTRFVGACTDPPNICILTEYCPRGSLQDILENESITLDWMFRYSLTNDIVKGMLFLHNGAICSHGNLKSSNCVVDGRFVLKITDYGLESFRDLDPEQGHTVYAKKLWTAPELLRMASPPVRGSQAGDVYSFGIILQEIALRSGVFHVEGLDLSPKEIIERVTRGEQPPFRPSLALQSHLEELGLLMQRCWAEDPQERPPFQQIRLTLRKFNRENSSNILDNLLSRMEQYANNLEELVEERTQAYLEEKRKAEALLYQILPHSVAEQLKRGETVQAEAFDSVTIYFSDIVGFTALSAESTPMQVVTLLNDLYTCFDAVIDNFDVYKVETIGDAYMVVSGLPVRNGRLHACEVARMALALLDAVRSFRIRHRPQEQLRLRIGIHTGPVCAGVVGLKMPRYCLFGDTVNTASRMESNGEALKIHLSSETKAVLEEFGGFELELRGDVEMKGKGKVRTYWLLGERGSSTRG
PG9 Ab binder = binders of HIV-1 gp120 antibody PG9, primary screen, biochemical, TR-FRET; HIV-1 gp120 / PG9 antibody interaction; TR-FRET gp120-PG9 antibody binding; inhibition, % at 6.7 µM; 0.43% of 360,000 active; in the data active = inhibition above about 8.5%
V-ATPase pH = regulators of yeast V-ATPase proton pumping, primary screen, pHLuorin cytosolic pH fluorescence | S. cerevisiae | response, % at 10 µM | 0.37% of 350,000 active | AID 504577, 2011; in the data active = response mostly above about 7.3%, no sharp cut-off; inactive = mostly below about 5.4%; note: actives read high
V-ATPase pH SP = yeast V-ATPase proton pumping modulators, confirmation, S. cerevisiae, pH-sensitive GFP, second cherry-pick. response, % at 10 µM. AID 602197, 2012. S. cerevisiae pHLuorin cytosolic pH, V-ATPase proton transport. shares compounds with V-ATPase pH. 2% of 980 active; in the data active = response above about 24%
Of the large screens only hits and unclear results are named; the others gave an inactive call (follow-up assays come after a bar, where shown). Rows were chosen to be rich in hits. Some 1.6% of all compounds tested hit in one or more screens of this group.

CCOC(=O)c1c(N)sc(C(=O)N(C)C)c1C	V-ATPase pH 15 | V-ATPase pH SP inactive
COc1cc2c(cc1OC)CN(CCC(C)c1ccc(Cl)cc1)CC2 (stereo unspecified)	V-ATPase pH 13 | V-ATPase pH SP inactive
CCCn1c(CN(C)Cc2ccccc2)nc2c1c(=O)n(C)c(=O)n2C	none
CNC(=O)COC(=O)/C=C/c1cccs1	V-ATPase pH 9.0 | V-ATPase pH SP inactive
CCOC(=O)C1(C(=O)OCC)Cc2c([nH]c3ccccc23)[C@]2(N1)C(=O)N(C)c1ccc(Br)cc12	none (no result: PG9 Ab binder, V-ATPase pH)
C[C@@H]1Cn2cnc(C(=O)N[C@@H](C)c3ccccc3)c2C(=O)N1	V-ATPase pH 4.2 | V-ATPase pH SP inactive
O=C(Cc1c(Cl)cccc1Cl)OCC(=O)N1CCOCC1	V-ATPase pH 13 | V-ATPase pH SP inactive
CCC(NC(=O)c1ccc(C#CC2(O)CCCCC2)cc1)C(=O)O (stereo unspecified)	V-ATPase pH 12 | V-ATPase pH SP inactive
Cc1ccc2cc(-c3noc(C4CCCO4)n3)c(=O)[nH]c2c1 (stereo unspecified)	none
Cc1ccc(-c2c(NC(=O)c3cccc(C)c3)nc3ncccn23)cc1	none (no result: PG9 Ab binder, V-ATPase pH)
Cn1c(=O)oc2cc(S(=O)(=O)Nc3ccc(F)cc3)ccc21	V-ATPase pH 7.4 | V-ATPase pH SP inactive
Clc1cccc(/C=N/N2CCN(Cc3ccccc3)CC2)c1	V-ATPase pH 14 | V-ATPase pH SP inactive
Clc1ccccc1CSC1=NCCCN1	none | V-ATPase pH SP inactive
Cc1ccc(S(=O)(=O)n2cnc(C)c2)cc1	V-ATPase pH 13 | V-ATPase pH SP inactive
O=C(O)CSc1nnc(-c2ccccc2)o1	none | V-ATPase pH SP inactive
CCc1cc2ccc(C)c(C)c2nc1SCC(=O)Nc1cc(C)on1	none
CN1CCN(C(=O)CN(CCc2ccccc2)S(C)(=O)=O)CC1	V-ATPase pH 11 | V-ATPase pH SP inactive
CCOC(=O)c1n[nH]c2ccccc12	none | V-ATPase pH SP inactive
CCOC(=O)N=Nc1c(O)n(C)c2ccccc12	none | V-ATPase pH SP inactive
Cc1ccc(C)c(S(=O)(=O)NC(C)C(=O)Nc2ccc(-c3nc4ccccc4s3)cc2)c1 (stereo unspecified)	none
O=c1c2ccccc2n(Cc2ccccc2)n1[C@@H](Cc1ccccc1)Cn1cc(-c2ccc(-c3ccccc3)cc2)nn1	none (no result: PG9 Ab binder, V-ATPase pH)
CN1CCCC(OC(=O)c2ccccc2F)C1 (stereo unspecified)	V-ATPase pH 9.4 | V-ATPase pH SP inactive
CCOC(=O)c1nc2ccccc2c(=O)[nH]1	none | V-ATPase pH SP inactive
COc1nc(-c2ccc(C)cc2)ccc1-c1noc(-c2ccco2)n1	none
O=C(Nc1ccc(OC(F)(F)F)cc1)Nc1c(-c2ccc(F)cc2)nc2ncccn12	none (no result: PG9 Ab binder, V-ATPase pH)
COc1ccc(N2C[C@H](CSC)[C@@H](CC(=O)Nc3ccccc3)C2=O)cc1	V-ATPase pH 7.0 | V-ATPase pH SP inactive
CCOC(=O)c1sc2nc3c(cc2c1N)C(=O)CC(C)(C)C3	none
CN1CCN(C2CC(=O)N(Cc3ccc(N4CCCC4=O)cc3)C2=O)CC1 (stereo unspecified)	V-ATPase pH 11 | V-ATPase pH SP inactive
COc1ccc(CCN(Cc2cccs2)S(=O)(=O)c2ccc(C)c(C)c2)cc1OC	none (no result: PG9 Ab binder, V-ATPase pH)
CCNC(=O)COC(=O)/C=C/c1cccs1	none
CCCCNS(=O)(=O)/C=C/c1cc2c(cc1CNC(=O)OC(C)(C)C)OCO2	none (no result: PG9 Ab binder, V-ATPase pH)
Cc1ccc2[nH]c(=O)c(CN(Cc3ccccc3Cl)C(=O)N3CCOCC3)cc2c1	V-ATPase pH 16 | V-ATPase pH SP inactive
NC(=O)c1c(NC(=O)CSc2nc3c(c(C(F)(F)F)n2)CCc2ccccc2-3)sc2c1CCCC2	none (no result: PG9 Ab binder)
O=C(NC1CCCCN(Cc2cccc(C(F)(F)F)c2)C1=O)c1c(F)cccc1F (stereo unspecified)	none (no result: PG9 Ab binder, V-ATPase pH)
CCc1ccc2c(c1)NC(=O)C2(C)Cc1ccccc1C#N (stereo unspecified)	none (no result: V-ATPase pH)
O=C(CSc1nnc(-c2ccccc2)n1-c1ccc(Cl)cc1)NN=Cc1c[nH]c2ccccc12	none (no result: PG9 Ab binder, V-ATPase pH)
Cc1ccc(S(=O)(=O)N2CCN(c3ccccc3)CC2)cc1C(N)=O	V-ATPase pH 9.8 | V-ATPase pH SP inactive
O=C1C=CC(=Nc2ccc3c(c2)Cc2cc(F)ccc2-3)O1	GC-B act 35 | V-ATPase pH SP 100
Cc1nn(CCC(=O)NNC(=O)Nc2ccc(Cl)cc2)c(C)c1[N+](=O)[O-]	none (no result: PG9 Ab binder, V-ATPase pH)
Cc1ccccc1Cn1cc(CN2[C@@H](CC(C)C)COc3cccc(F)c3S2(=O)=O)nn1	none (no result: PG9 Ab binder, V-ATPase pH)
Cc1cccn2c(=O)c(/C=C(\C#N)C(=O)NC3CCS(=O)(=O)C3)c(N3CCC(C)CC3)nc12 (stereo unspecified)	V-ATPase pH 15 | V-ATPase pH SP inactive
O=C(c1cc(Cl)cc(Cl)c1)N1CCC(Oc2cccnc2)CC1	none (no result: PG9 Ab binder, V-ATPase pH)
CC(=O)NN1C(=O)/C(=C\c2ccc(C)cc2)SC1=S	none
Cc1cccc2c1CCCC2=O	V-ATPase pH 12 | V-ATPase pH SP inactive
CC(=O)c1c(C)[nH]c(C(=O)COC(=O)COc2ccccc2F)c1C	V-ATPase pH 12 | V-ATPase pH SP inactive
C#CCCCN([C@@H](CC(C)C)C(=O)OC)S(=O)(=O)c1ccc(F)cc1Br	none (no result: PG9 Ab binder, V-ATPase pH)
COc1cc(/C(C)=N\NC(N)=S)cc(OC)c1OC	none
C=CC(=O)NC1CCCCN(CC)C1=O (stereo unspecified)	none (no result: PG9 Ab binder, V-ATPase pH)
COc1ccc(CC(=O)Nc2ccc(-c3cn4cccc(C)c4n3)cc2)cc1OC	none
CCOC(=O)C1C(C(=O)OC)=C(c2ccc(OC)cc2)c2ccccc2N1S(=O)(=O)C(F)(F)F (stereo unspecified)	none
O=C(/C=C/c1ccc(Cl)c([N+](=O)[O-])c1)Nc1cccc(NC(=O)c2ccco2)c1	V-ATPase pH 8.8 | V-ATPase pH SP inactive
CCCc1ccc(C(=O)O)cc1	none (no result: GC-B act, GC-A act, PG9 Ab binder, V-ATPase pH)
O=C(NCc1ccco1)C(=O)NCC(c1ccco1)N1CCOCC1 (stereo unspecified)	V-ATPase pH 19 | V-ATPase pH SP inactive
COc1cccc2c1nc(C)c1cc(C)oc12	V-ATPase pH 11 | V-ATPase pH SP inactive
O=C(c1ccccc1)N1CCN(c2nc3ccc([N+](=O)[O-])cc3s2)CC1	V-ATPase pH 16 | V-ATPase pH SP inactive
